# Experimental data as given in PubChem BioAssay (NCI).
# This is part of a sample that, as a whole, favours compounds with a hit. Of some 83,000 tested, about 20% had one in any assay.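 For each line, cells grew in 96-well plates with the test compound present at a single concentration for 48 hours.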 Unmarked numbers belong to inactive results. Calls of active or inactive are those of the source. How the source made its calls: active means growth percent below 10; inactive means the rest.
# Tested on: HOP-62 NSCLC
# Assay: NCI-60 one-dose screen, 48 h (100 = growth as untreated, 0 = no growth, -100 = all killed)
# Details: 10 µM unless noted
row,Structure (SMILES),growth
1,O=C1OC(N(Cc2ccc(Cl)cc2)c2ccccc2)c2ccccc21 (stereo not given),88.9%
2,CN(C)CC/C=C1\c2ccccc2Sc2ccc(Cl)cc21,75.6%
3,O=C(Nc1cccc(-n2ccc3c(NC(=O)c4ccccc4)nccc32)c1)Nc1cc(C(F)(F)F)cc(C(F)(F)F)c1,35.6%
4,CCCCC(=O)Nc1nc2ccc(SCCC)cc2s1,51.8%
5,CCN(CC)c1ccc(C2CC(c3cc(OC)c(OC)c(OC)c3)=NN2)cc1 (stereo not given),34.7%
6,c1ccc2nc(Cn3cc[n+](Cc4ccc5ccccc5n4)c3)ccc2c1,82.5%
7,Clc1ccc(OCc2nc(-c3ccccc3)n[nH]2)c(Cl)c1,86.8%
8,CC(C)CNCC(=O)Nc1ccc(Cc2ccc(NC(=O)CNCC(C)C)cc2)cc1,59.1%
9,O=C(O)c1ccc(-n2cc(/C=N/Nc3ccc(F)cc3)c(-c3cccc(C(F)(F)F)c3)n2)cc1,96.1%
10,CCCCCCCCCCCCCCCCCCNCc1ccc(Cl)cc1,-77.7% (active)
11,COc1ccc(CCNC=O)cc1OC,107%
12,O=C(COc1ccc(Cl)cc1Cl)N1N=C(c2ccc(Cl)cc2Cl)CC1(O)c1cc(F)c(Cl)cc1Cl (stereo not given),105%
13,Cc1nccc2c3ccc(OCc4cn(Cc5ccc(Br)cc5)nn4)cc3n(CCCc3ccccc3)c12,62%
14,COc1ccc(-c2c(C#N)cnc(N)c2-c2nc3cc(C)c(C)cc3[nH]2)cc1,57%
15,O=c1c2ccccc2[nH]n1Cc1ccc2c(c1)OCO2,97.1%
16,COc1cc(Nc2ncccc2C(=O)Nc2nc3ccc(F)cc3s2)cc(OC)c1OC,40.9%
17,Cc1ccc(Cn2cc(COc3ccc4c5ccnc(C)c5n(CCCc5ccccc5)c4c3)nn2)cc1,87.1%
18,O=C(Nc1ccc(-n2ccc3c(NC(=O)c4ccccc4)ncnc32)cc1)Nc1ccc(Cl)c(C(F)(F)F)c1,20.1%
19,CCCCOc1c(N)cc(Cl)cc1C(=O)OCCN(CC)CC,91.8%
20,CC(Cl)(CCl)CS(=O)(=O)c1ccc(Cl)cc1 (stereo not given),94.8%
21,CCc1c(C)c2cc3c(c(C)c2oc1=O)OCC(=O)N3,73.5%
22,Cc1ccc(NC(=O)CN2CCOCC2)cc1Cl,91%
23,CC1(C)CC(=O)C2=C(C1)OC1=C(C(=O)CC(C)(C)C1)C2c1ccc(OCc2cn(-c3ccc(F)cc3F)nn2)cc1,116%
24,COc1cccc(-c2nc3sccn3c2-c2ccnc(NCCNC(=O)Nc3cccc(C(F)(F)F)c3)n2)c1,98.9%
25,CN(C)c1ccc(/C=N/N=C(N)N)cc1,75.3%
